Results reported in PubChem BioAssay (NCATS).
Results filed as inconclusive are left out. Active and inactive are the calls of the source. The call rests on the fitted dose curve; in most records, active means well fitted inhibition curve with a large enough effect; inconclusive means small, poorly fitted or top-dose-only effect; inactive means no such curve, though single readings can be large or run the other way.

Assay: S16 Schwann cell PMP22 intronic element firefly luciferase assay (AID 624032); further: nearly all actives have a fitted effect of over 30% in size
Conditions: S16 rat Schwann cells, PMP22 element FLuc, 24 h; series mostly up to 57.5 µM; activity change, negative = inhibition: at the top concentration
Source text: Charcot-Marie-Tooth-Association [CMTA]
National Center for Advancing Translational Sciences [NCATS]
Charcot-Marie-Tooth (CMT) disease was first characterized by Jean-Martin Charcot and Pierre Marie in France and, independently, by Howard Henry Tooth in England in 1886. CMT is one of the most common inherited neurological diseases, affecting approximately 1 in 2,500 Americans. […] The most prevalent type of CMT is known as CMT1A and caused by a duplication of the PMP22 gene which leads to over-expression of this protein. PMP22 is a glycosylated intrinsic membrane protein accounting for 2-5% of the myelin protein content, and its over-expression results in demyelination and subsequently axonal loss.
A pair of cellular transcription-based assays was developed in the S16 rat Schwann cell lines (Hai, M., et al., 2002) stably transfected with orthogonal reporters - firefly luciferase (Fluc) and beta-lactamase (beta-Lac) - whose expression is driven by an intronic regulatory element of the PMP22 gene (Jones, E.A., et al., 2011) to recapitulate endogenous expression of PMP22. The current assay employs Fluc to report on PMP22 expression. A comprehensive library of approved drugs, the NCGC Pharmaceutical Collection (Huang, R., et al., 2011), was screened in the cross-validating platform of the orthogonal reporter assays to identify drug modulators inhibitory towards PMP22 expression.
A set of counter-screens was devised to address non-specific activity of the library. An ATP-dependent CellTiter-Glo assay (developed by Promega Corp) was utilized to control cell viability. In addition, biochemical Fluc enzyme assay was performed to assess direct inhibition of the Fluc enzymatic activity.
Hai, M., Muja, N., DeVries, G.H., Quarles, R.H. and Patel, P.I. Comparative analysis of Schwann cell lines as model systems for myelin gene transcription studies. J Neurosci Res, 2002. 69(4): pp 497-508
Huang, R., Southall, N., Wang, Y., Yasgar A., Shinn P., Jadhav, A. , Nguyen, D.-T. and Austin, C.P., The NCGC pharmaceutical collection: a comprehensive resource of clinically approved drugs enabling repurposing and chemical genomics. Sci Transl Med, 2011. 3(80): p. 80ps16.
S16 Schwann cell PMP22 intronic element firefly luciferase assay
The FLuc-expressing S16 cells were seeded in white solid 1536-well plates at between 500-750 cells/4uL in DMEM medium containing 10% FBS, w/o phenol red. After overnight incubation at 37 degree Celsius/5% C02, 23 nL of compounds or DMSO were delivered to each well using a pin tool, followed by 24h-incubation at 37 degree Celsius/5% C02. Then 4 uL ONE-Glo luminescent substrate mix (Promega) was added to each well. Luminescence was measured on a ViewLux plate reader (Perkin Elmer). The % activity was determined by normalizing to the average readings of PTC124 (a positive control) - treated cells relative to DMSO-treated cells (0% Activity). The concentration-effect curves were then classified based on curve quality (r2), response magnitude and degree of measured activity.
Potency means the concentration at half of the fitted maximal effect.

Row | Structure (SMILES) | activity change, negative = inhibition | Potency
1 | CCC(=O)OC1C(N(C)C)CC(C)O[C@H]1O[C@H]1[C@H](C)[C@@H](O[C@H]2CC(OC)[C@@H](O)C(C)O2)[C@H](C)C(=O)O[C@@H](CC)[C@](C)(O)[C@@H](O)[C@H](C)C(=O)[C@@H](C)C[C@]1(C)O (stereo not given in full) | -15.9% (inactive) | –
2 | O=C1Oc2ccccc2C(=O)C1C(CC(O)c1ccc(-c2ccc(Br)cc2)cc1)c1ccccc1 (stereo not given) | – | 36.1 µM (active)
3 | NC(=O)C1CC2(NC(=O)NC2=O)c2cc(F)ccc2O1 (stereo not given) | 3.98% (inactive) | –
4 | CC1OC(OCC2OC(Oc3c(-c4ccc(OCCO)c(OCCO)c4)oc4cc(OCCO)cc(O)c4c3=O)C(O)C(O)C2O)[C@@H](O)C(O)C1O (stereo not given in full) | 13.5% (inactive) | –
5 | CCCCN1CC(O)C(O)C(O)C1CO (stereo not given) | -1.16% (inactive) | –
6 | CC(=O)N[C@H]1[C@H](O[C@@H]2c3ccc(c(Cl)c3)Oc3cc4cc(c3O[C@@H]3O[C@H](CO)[C@@H](O)[C@H](O)C3C)Oc3ccc(cc3Cl)C[C@H]3NC(=O)[C@@H](N)c5ccc(O)c(c5)Oc5cc(O)cc(c5)[C@H](NC3=O)C(=O)N[C@H]4C(=O)N[C@H]3C(=O)N[C@@H]2C(=O)N[C@@H](C(=O)O)c2cc(O)cc(O[C@H]4O[C@H](CO)[C@@H](O)C(O)[C@@H]4O)c2-c2cc3ccc2O)O[C@H](CO)[C@@H](O)[C@@H]1O (stereo not given in full) | -28.6% [at 25.7 µM] (inactive) | –
7 | C=C1C(n2cnc3c(=O)[nH]c(N)nc32)C[C@H](O)[C@H]1CO (stereo not given in full) | 1.19% (inactive) | –
8 | Cc1cnc(NC(=O)C2C(=O)c3ccccc3S(=O)(=O)N2C)s1 (stereo not given) | -18.9% (inactive) | –
9 | C=C1[C@@H]2CC[C@H](C2)C1(C)C | -4.66% (inactive) | –
10 | CC(CN1CC(=O)NC(=O)C1)N1CC(=O)NC(=O)C1 (stereo not given) | – | 18.1 µM (active)
11 | C[C@@H](O)[C@@H]1C(=O)N2C(C(=O)O)=C([C@H]3CCCO3)S[C@H]12 | -1.65% (inactive) | –
12 | OCC(CO)NC1C[C@](O)(CO)[C@@H](O)[C@H](O)[C@H]1O (stereo not given in full) | 1.12% (inactive) | –
13 | C=C(CC[C@@H](C)[C@H]1CCC2[C@]1(C)CC[C@]13C[C@@]14CCC(OC(=O)/C=C/c1ccc(O)c(OC)c1)C(C)(C)[C@@H]4CC[C@@]23C)C(C)C (stereo not given in full) | 1.49% (inactive) | –
14 | OCC1OC(O)C(O)C(O)C1O (stereo not given) | -0.564% (inactive) | –
15 | COC(=O)C1C2CC3c4[nH]c5cc(OC)ccc5c4CCN3CC2CC(OC)C1OC (stereo not given) | 2.37% (inactive) | –
16 | CC(=O)OC1C([N+]2(C)CCCCC2)C[C@H]2C3CC[C@H]4C[C@H](OC(C)=O)C([N+]5(C)CCCCC5)CC4(C)C3CCC12C (stereo not given in full) | -40.7% (inactive) | –
17 | CC(C)C[C@@H](NC(=O)[C@@H](Cc1ccccc1)NC(=O)c1cnccn1)B(O)O | – | 0.0051 µM (active)
18 | Cc1cn([C@H]2CC(F)[C@@H](CO)O2)c(=O)[nH]c1=O (stereo not given in full) | 2.52% (inactive) | –
19 | CO/N=C(/C(=O)N[C@@H]1C(=O)N2C(C(=O)O)=C(CSc3nnnn3C)CS[C@H]12)c1csc(N)n1 | -8.27% (inactive) | –
20 | C[C@@H]1C(SC2Cn3cnc[n+]3C2)=C(C(=O)[O-])N2C(=O)[C@H]([C@@H](C)O)[C@@H]12 (stereo not given in full) | 1.75% (inactive) | –

Row | Structure (SMILES) | activity change, negative = inhibition | Potency
21 | CCOC(=O)C(CCc1ccccc1)NC(C)C(=O)N1Cc2cc(OC)c(OC)cc2CC1C(=O)O (stereo not given) | 86.5% (inactive) | –
22 | CNC(=O)C(N)CSC(C)C1=C(C)c2cc3[n-]c(cc4nc(cc5[n-]c(cc1n2)c(C)c5CCC(=O)O)C(CCC(=O)O)=C4C)c(C)c3C(C)SCC(N)C(=O)NC.[Fe+2] (stereo not given) | 0.247% (inactive) | –
23 | O=C(O)[C@H]1C[C@@H](CP(=O)(O)O)CCN1 | 23.2% (inactive) | –
24 | OCC1O[C@@H](O[C@@H]2C(CO)OC(O)C(O)C2O)C(O)C(O)C1O (stereo not given in full) | -11.3% (inactive) | –
25 | CC(=O)NC[C@@H]1CN(c2ccc(N3CCOCC3)c(F)c2)C(=O)O1 | -0.369% (inactive) | –
26 | Cc1ccc(S(=O)(=O)NC(=O)NC(C)Cc2ccccc2)cc1 (stereo not given) | -15% (inactive) | –
27 | CCC1OC(=O)C[C@H](O)C(C)[C@@H](O[C@@H]2OC(C)C(O)C(N(C)C)C2O)C(CCN2CC(C)CC(C)C2)CC(C)C(=O)/C=C/C(C)=C\[C@@H]1COC1OC(C)C(O)C(OC)C1OC (stereo not given in full) | -0.602% (inactive) | –
28 | CC(=O)NC1[C@H](O)C[C@@](O)(C(=O)O)O[C@H]1[C@H](O)[C@H](O)CO (stereo not given in full) | -13.4% (inactive) | –
29 | O=C(O)C[CH2][Ge](=[O])[O][Ge](=[O])[CH2]CC(=O)O | -1.1% (inactive) | –
30 | CN1[C@H]2CC(OC(=O)[C@H](CO)c3ccccc3)C[C@H]1[C@H]1O[C@H]12 (stereo not given in full) | 0.492% (inactive) | –
31 | OC[C@@H](O)C(O[C@@H]1O[C@@H](CO)[C@H](O)[C@H](O)[C@H]1O)[C@H](O)[C@@H](O)CO (stereo not given in full) | -4.98% (inactive) | –
32 | C/C1=C2/[N-]C(C(CC(N)=O)[C@@]2(C)CCC(=O)NCC(C)OP(=O)([O-])O[C@H]2[C@@H](O)[C@@H](n3cnc4cc(C)c(C)cc43)O[C@@H]2CO)[C@]2(C)N=C(/C(C)=C3N=C(/C=C4N=C1C(CCC(N)=O)C\4(C)C)[C@@H](CCC(N)=O)[C@]\3(C)CC(N)=O)[C@@H](CCC(N)=O)[C@]2(C)CC(N)=O.CC(=O)O.[Co] (stereo not given in full) | – | 2.56 µM (active)
33 | CO/N=C(/C(=O)N[C@@H]1C(=O)N2C(C(=O)O)=C(CSc3nc(C)c(CC(=O)O)s3)CS[C@H]12)c1csc(N)n1 | 4.53% (inactive) | –
34 | CC(c1ncncc1F)[C@](O)(Cn1cncn1)c1ccc(F)cc1F (stereo not given in full) | -8.69% (inactive) | –
35 | CCCCCCCCCCCC(=O)OCC(O)C1OCC(O)C1O (stereo not given) | -18.5% (inactive) | –
36 | Cc1ccccc1N1C(=O)c2cc(N)ccc2N/C1=C\F | -56.3% (inactive) | –
37 | CN[C@H](C)CCC=C(C)C | -25.6% (inactive) | –
38 | CCCCCCCCCCCCCCCC(=O)OCC(COP(=O)(O)OCC[N+](C)(C)C)OC(=O)CCCCCCCCCCCCCCC (stereo not given) | -23.8% (inactive) | –
39 | CC(C)(C)NC[C@H](O)CSc1nc(-c2ccc(C(N)=O)s2)cs1 | 7.44% (inactive) | –
40 | CC[C@@H](C)C(N)C(=O)O (stereo not given in full) | -19.2% (inactive) | –
